Measured values as given in the supplement of paper PMC10933113.
Structures can show the parent of a compound that is named as a salt. ± gives the uncertainty stated by the source.

These molecules were tested on THP-1 (assay: CD86 surface expression induction over DMSO control (% over DMSO); higher = stronger dendritic cell activation). Settings: exposure time: 24 h.
Procedure: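 hCLAT-like CD54 and CD86 surface expression on THP1 cells after 24 h exposure at a single concentration (highest non-cytotoxic concentration, or 100-200 µM if not cytotoxic). Flow cytometry (iQue) was run on 5,000 live cells.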

| Structure (SMILES) | CD86 surface expression induction |
| --- | --- |
| COc1cc(/C=C2\CCC/C(=C\c3ccc(O)c(OC)c3)C2=O)ccc1O [Cyclovalone] (10 µM) | -7.37 ± 5.9 |
| CCCCCCCCCCCCCCCC[N+](C)(C)Cc1ccccc1 [Benzylhexadecyldimethylammonium chloride] (10 µM) | 57.5 ± 17 |
| COc1ccc(C(=O)c2ccc(C)cc2)c(O)c1 [Mexenone] (300 µM) | 18.8 ± 32 |
| Clc1ccccc1-c1nc(-c2ccncc2)no1 [Pifexole] (100 µM) | 3.84 ± 13 |
| O=C(OCc1ccccc1)c1ccc(O)cc1 [Benzylparaben] (100 µM) | 3 ± 13 |
| COc1ccc(C(=O)/C(Br)=C\C(=O)O)cc1 [Cytembena] (200 µM) | 32 ± 49 |
| CO[C@@]12[C@H](COC(N)=O)C3=C(C(=O)C(C)=C(N)C3=O)N1C[C@@H]1N[C@@H]12 [Mitomycin C] (100 µM) | 60.5 ± 16 |
| CC1=C(/C=C/C(C)=C/C=C/C(C)=C/C=O)C(C)(C)CCC1 [13-cis-Retinal (Vitamin A aldehyde)] (100 µM) | 64.3 ± 98 |
| CC(=O)C1(C)CC2=C(CCCC2(C)C)CC1C (stereo not given) (100 µM) | 9.62 ± 13 |
| CNc1ccc(O)cc1 [4-(Methylamino)phenol Sulfate] (10 µM) | 37.1 ± 4.6 |
| O=c1cc(-c2ccccc2)oc2cc(O)cc(O)c12 [Chrysin] (100 µM) | 38.2 ± 51 |
| CCc1oc2ccccc2c1C(=O)c1cc(I)c(O)c(I)c1 [Benziodarone] (100 µM) | 7.99 ± 3.4 |
| CCCCOCCOCCOCCO [2-[2-(2-Butoxyethoxy)ethoxy]ethanol] (115 µM) | 12.7 ± 12 |
| COc1cc(C(C)C)c2c(c1)S(=O)(=O)N(COc1cc(=O)n3cccc(OCCN4CCCCC4)c3n1)C2=O (100 µM) | 117 ± 98 |
| Clc1ccc(C(Cn2ccnc2)OCc2ccc(Sc3ccccc3)cc2)c(Cl)c1 (stereo not given) [Fenticonazole nitrate] (100 µM) | 102 ± 96 |
| CCCCCCC(C)O (stereo not given) [2-Octanol] (200 µM) | 0.56 ± 6.7 |
| O=C(/C=C/C=C/c1ccc2c(c1)OCO2)N1CCCCC1 [Piperine] (100 µM) | -4.64 ± 6.3 |
| O=C(Nc1ncc([N+](=O)[O-])s1)c1cccs1 [Tenonitrozole] (10 µM) | -9.19 ± 11 |
| Cc1cccc(N(C)C(=S)Oc2ccc3c(c2)C2CCC3C2)c1 (stereo not given) [Tolciclate] (100 µM) | -1.12 ± 6 |
| O=C(O)Cn1c(C(=O)Nc2nc(-c3ccccc3Cl)cs2)cc2ccccc21 [Lintitript] (100 µM) | -2.3 ± 0.27 |

| Structure (SMILES) | CD86 surface expression induction |
| --- | --- |
| CCOC(=O)CCC(=O)OCC [Diethyl butanedioate] (200 µM) | -4.2 ± 3.3 |
| [Cl][Bi]([Cl])([c]1ccccc1)([c]1ccccc1)[c]1ccccc1 [Triphenylbismuthine dichloride] (10 µM) | 53 ± 6.3 |
| N=C(N)NN=C(/C=C/c1ccc([N+](=O)[O-])o1)/C=C/c1ccc([N+](=O)[O-])o1 [Nitrovin] (10 µM) | 88.4 ± 21 |
| O=C(Nc1ccccc1)c1cc(Cl)ccc1O [5-Chlorosalicylanilide] (10 µM) | -11.7 ± 12 |
| C=CC(C)(CCC=C(C)C)OC(=O)CC(C)C (stereo not given) [Linalyl isovalerate] (200 µM) | 4.35 ± 0.78 |
| CC(C)=CCOc1ccc(/C=C/C(=O)c2ccc(OCC=C(C)C)cc2OCC(=O)O)cc1 [Sofalcone] (100 µM) | -6.95 ± 7.2 |
| Cc1c2ccccc2c(C)c2c1ccc1ccccc12 [7,12-Dimethylbenzanthracene] (10 µM) | 47.5 ± 61 |
| C/C=C/C=C/CCCCCCCO [Codlelure] (200 µM) | -13 ± 6 |
| CC(C)c1ccc2cc(C(C)C)ccc2c1 [2,6-Diisopropylnaphthalene] (200 µM) | 18.9 ± 22 |
| CC(C)(C)c1cc(O)c(C(C)(C)C)cc1O [2,5-Di-tert-butylbenzene-1,4-diol] (100 µM) | 6.5 ± 4.4 |
| O=C1c2ccccc2C(=O)C1c1ccc2ccccc2n1 [D & C Yellow II] (10 µM) | -14.2 ± 7.4 |
| CC(C)=CCC1C(=O)N(c2ccccc2)N(c2ccccc2)C1=O [Feprazone] (200 µM) | 71.8 ± 44 |
| Oc1c(Br)cc(Br)c2cccnc12 [Broxyquinoline] (100 µM) | 57.8 ± 75 |
| CC(C)C[C@H](NC(=O)[C@H](Cc1ccccc1)NC(=O)c1cnccn1)B(O)O [Bortezomib] (10 µM) | 107 ± 8.1 |
| C=CCOC(=O)/C=C\C(=O)OCC=C [Diprop-2-en-1-yl (2Z)-but-2-enedioate] (203 µM) | 29.9 ± 1.4 |
| Sc1nc2ccccc2s1 [2-Mercaptobenzothiazole] (100 µM) | -1.26 ± 3.2 |
| C=CC(=O)OCCn1c(=O)n(CCOC(=O)C=C)c(=O)n(CCOC(=O)C=C)c1=O (10 µM) | 14.2 ± 10 |
| CC[C@@]1(O)C(=O)OCc2c1cc1n(c2=O)Cc2c-1nc1ccccc1c2/C=N/OC(C)(C)C [Gimatecan] (10 µM) | 25.6 ± 10 |
| COc1cccc2c1C(=O)c1c(O)c3c(c(O)c1C2=O)C[C@@](O)(C(=O)CO)C[C@@H]3O[C@H]1C[C@H](N)[C@H](O)[C@H](C)O1 [Doxorubicin*] (10 µM) | 218 ± 96 |
| CC(C)CC(NC(=O)OCC1c2ccccc2-c2ccccc21)C(=O)O (stereo in doubt) [N-(9-Fluorenylmethoxycarbonyl)-L-leucine] (100 µM) | -11.4 ± 2.7 |
